13 compounds from PubChem BioAssay (NCATS) can be followed below.

Assay [1] can be described thus: Quantitative High-Throughput drug screen in 47 multiple myeloma cell lines against the NCATS MIPE library collection: FR4_PLB cell viability assay (AID 1918924; further: nearly all actives have a fitted effect of over 35% in size; further: potency means the concentration at half of the fitted maximal effect). In short, it runs like this:
(§1)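 Relative luminescence from CellTiter-Glo served as the viability signal, referenced to DMSO-treated (100%) and cell-free medium (0%) controls. Treatment lasted 48 hours at 37C with 500 cells per well.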

Assay [2] can be described thus: Quantitative High-Throughput drug screen in 47 multiple myeloma cell lines against the NCATS MIPE library collection: Delta47_JCRB cell viability assay (AID 1918925; further: nearly all actives have a fitted effect of over 45% in size; further: potency means the concentration at half of the fitted maximal effect). In short, it runs like this: (§2)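 We plated 500 myeloma cells per well, pinned in MIPE 4.0 compounds, and incubated for 48 hours at 37C. ATP was then quantified with CellTiter-Glo, with DMSO and media-only wells defining 100% and 0%.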

The nature of assay [3]: Quantitative High-Throughput drug screen in 47 multiple myeloma cell lines against the NCATS MIPE library collection: EJM_DSMZ cell viability assay (AID 1918926; further: nearly all actives have a fitted effect of over 30% in size; further: potency means the concentration at half of the fitted maximal effect). A digest of the protocol:
as §2

Assay [4] is described as follows: Quantitative High-Throughput drug screen in 47 multiple myeloma cell lines against the NCATS MIPE library collection: AMO1_DSMZ cell viability assay (AID 1918927; further: nearly all actives have a fitted effect of over 30% in size; further: potency means the concentration at half of the fitted maximal effect). In short, it runs like this: as §2
Assay [5] is described as follows: Quantitative High-Throughput drug screen in 47 multiple myeloma cell lines against the NCATS MIPE library collection: ARP1_JJKsccF8 cell viability assay (AID 1918928; further: nearly all actives have a fitted effect of over 40% in size; further: potency means the concentration at half of the fitted maximal effect). A digest of the protocol:
(§3)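 CellTiter-Glo luminescence after 48 h exposure gives viability, scaled between DMSO-only (100%) and media-only (0%) controls. Library compounds are pinned onto 500 myeloma cells per well, incubated at 37C with 5% CO2.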

The nature of assay [6]: Quantitative High-Throughput drug screen in 47 multiple myeloma cell lines against the NCATS MIPE library collection: ARD_JJKsccE7 cell viability assay (AID 1918929; further: potency means the concentration at half of the fitted maximal effect). In short, it runs like this: as §2
The nature of assay [7]: Quantitative High-Throughput drug screen in 47 multiple myeloma cell lines against the NCATS MIPE library collection: Karpas620_DSMZ cell viability assay (AID 1918959). Further: nearly all actives have a fitted effect of over 30% in size. Further: potency means the concentration at half of the fitted maximal effect. In short, it runs like this: as §1
The nature of assay [8]: Quantitative High-Throughput drug screen in 47 multiple myeloma cell lines against the NCATS MIPE library collection: KMM1_JCRB cell viability assay (AID 1918960). Further: nearly all actives have a fitted effect of over 30% in size. Further: potency means the concentration at half of the fitted maximal effect. A digest of the protocol: as §3
A short description of assay [9]: Quantitative High-Throughput drug screen in 47 multiple myeloma cell lines against the NCATS MIPE library collection: Karpas417_ECACC cell viability assay (AID 1918961). Further: potency means the concentration at half of the fitted maximal effect. The conditions noted are these: Karpas417 myeloma viability, CellTiter-Glo ATP luminescence, 48 h; viability (% of DMSO): at 45.8 µM (top of the series). A digest of the protocol:
as §1
A general note: ATP-based viability assays read luminescence as a measure of living cells.

Assay [10] in a line: Quantitative High-Throughput drug screen in 47 multiple myeloma cell lines against the NCATS MIPE library collection: KHM11_PLB cell viability assay (AID 1918962). Further: nearly all actives have a fitted effect of over 35% in size. Further: potency means the concentration at half of the fitted maximal effect. A digest of the protocol:
as §1

Assay [11] can be described thus: Quantitative High-Throughput drug screen in 47 multiple myeloma cell lines against the NCATS MIPE library collection: JIM3_ECACC cell viability assay (AID 1918963; further: nearly all actives have a fitted effect of over 35% in size; further: potency means the concentration at half of the fitted maximal effect). In short, it runs like this:
as §1

Assay [12] is described as follows: Quantitative High-Throughput drug screen in 47 multiple myeloma cell lines against the NCATS MIPE library collection: JIM1_ECACC cell viability assay (AID 1918964; further: potency means the concentration at half of the fitted maximal effect). A digest of the protocol:
as §2

Assay [13] is described as follows: Quantitative High-Throughput drug screen in 47 multiple myeloma cell lines against the NCATS MIPE library collection: INA6_PLB cell viability assay (AID 1918965; further: nearly all actives have a fitted effect of over 55% in size; further: potency means the concentration at half of the fitted maximal effect). In short, it runs like this:
as §1

Assay [14] in a line: Quantitative High-Throughput drug screen in 47 multiple myeloma cell lines against the NCATS MIPE library collection: JJN3_DSMZ cell viability assay (AID 1918966; further: nearly all actives have a fitted effect of over 50% in size; further: potency means the concentration at half of the fitted maximal effect). In short, it runs like this:
as §2

A short description of assay [15]: Quantitative High-Throughput drug screen in 47 multiple myeloma cell lines against the NCATS MIPE library collection: H1112_PLB cell viability assay (AID 1918967; further: nearly all actives have a fitted effect of over 30% in size; further: potency means the concentration at half of the fitted maximal effect). A digest of the protocol: as §2
The nature of assay [16]: Quantitative High-Throughput drug screen in 47 multiple myeloma cell lines against the NCATS MIPE library collection: Karpas25_ECACC cell viability assay (AID 1918968; further: nearly all actives have a fitted effect of over 35% in size; further: potency means the concentration at half of the fitted maximal effect). A digest of the protocol:
as §2

The nature of assay [17]: Quantitative High-Throughput drug screen in 47 multiple myeloma cell lines against the NCATS MIPE library collection: KMS27_JCRB cell viability assay (AID 1918970). Further: nearly all actives have a fitted effect of over 30% in size. Further: potency means the concentration at half of the fitted maximal effect. In short, it runs like this:
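Myeloma cells (500 per well) were exposed to MIPE 4.0 compounds for 48 h at 37 °C, 5% CO2; viability was read as ATP luminescence with CellTiter-Glo, normalized to DMSO-only (100%) and media-only (0%) wells.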

Assay [18] concerns Nanoluciferase (engineered Oplophorus gracilirostris luciferase). The assay can be described thus: Primary Nanoluciferase (NLuc) qHTS assay for identification of artifact compounds. (AID 1845222).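 Further: NLuc secreted into diluted conditioned medium of S16 cells.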 In short, it runs like this:
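Using secreted nanoluciferase in S16 culture medium (0.22 um filtered, 1:55 dilution), compounds were preincubated 15 min at RT. Signal was generated with Nano-Glo reagent (1:100) over 5 min.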
(Quantitative high-throughput screening tests each substance at several concentrations.)

Molecules are shown by their SMILES. Records with an inconclusive call do not appear. Active and inactive are the calls of the source. The call rests on the fitted dose curve; in most records, active means well fitted curve in the direction sought with a large enough effect; inconclusive means small, poorly fitted or top-dose-only effect, or another doubt; inactive means no such curve, though single readings can be large; an effect the other way counts as inactive or inconclusive.

Regarding `NS(=O)(=O)c1cccc2c1C(=O)c1cccc(O)c1C2=O`, the Potency in [1] is 0.935 µM (active); in assay [2] it was 0.418 µM (active); in [3], 0.935 µM (active); in assay [4] it was 0.166 µM (active); in assay [5], 0.332 µM (active); in assay [6], 0.264 µM (active). Moreover, the Potency is 0.148 µM (active) in [7]; 0.264 µM (active) in assay [8]; 0.148 µM (active) in assay [9]; 0.662 µM (active) in [10]; 0.187 µM (active) in [11]; 0.209 µM (active) in [12]. Further, the Potency in [13] is 0.148 µM (active); in assay [14], 0.264 µM (active); in assay [15] it was 0.526 µM (active); in [16], 0.132 µM (active); in assay [17], 0.209 µM (active).
With `O=C1C(Cl)=C(NCCN2CCOCC2)C(=O)c2ncccc21`, the Potency in assay [1] was 6.62 µM (active); in assay [2] it was 7.43 µM (active); in [3], 7.43 µM (active); in assay [4], 2.96 µM (active); in assay [5], 4.69 µM (active); in [6], 5.26 µM (active). Further, the Potency in assay [7] was 1.48 µM (active); in assay [8], 3.32 µM (active); in assay [10], 9.35 µM (active); in assay [11] it was 8.33 µM (active); in assay [12] it was 2.96 µM (active); in [13] it was 2.96 µM (active). Further, the Potency is 11.8 µM (active) in assay [15], 2.64 µM (active) in assay [16] and 2.64 µM (active) in assay [17].
For the compound `CC1CCC(C(=O)N(c2cc(C#CC(C)(C)C)sc2C(=O)O)C2CCC(O)CC2)CC1` (stereo unspecified), the Potency entry in [18], in [4], in [6], in assay [7], in assay [8] and in assay [12] was “inactive” each time. In assay [17], the Potency entry was “inactive”. In addition, the results for the Potency in [2] and in [13] were 23.5 µM (active) and 26.4 µM (active), respectively.
Take `CN(C)c1cc(NC(=O)CNC(C)(C)C)c(O)c2c1C[C@@H]1C[C@H]3[C@H](N(C)C)C(=O)C(C(N)=O)=C(O)[C@@]3(O)C(=O)C1=C2O`: the Potency result in assay [1], in assay [2], in assay [3], in assay [4], in [5] and in assay [6] was “inactive” in each case. Besides, the Potency result in [8], in [9], in [11], in assay [13], in [15] and in [17] was “inactive” in each case.
As for `NC[C@@H]1O[C@@H](O[C@H]2[C@@H](O)[C@H](O[C@@H]3[C@@H](O)[C@@H](N)C[C@H](N)[C@H]3O[C@H]3O[C@H](CN)[C@@H](O)[C@@H](O)[C@H]3N)O[C@H]2CO)[C@H](N)[C@@H](O)[C@@H]1O`, the Potency result in [1], in assay [2], in [3], in assay [4], in assay [5] and in assay [6] was “inactive” each time. Also, the Potency entry in assay [8], in assay [11], in [12], in [13], in [15] and in [16] was “inactive” each time. The Potency entry in assay [17] is “inactive”.
`CC(C)(C)COc1ccc(-n2cc(C(=O)O)cn2)cc1C#N`: the Potency entry in [1], in assay [2], in assay [3], in assay [4], in [5] and in assay [6] was “inactive” in each case. Besides, the Potency result in assay [7], in assay [8], in [10], in assay [11], in [13] and in assay [14] was “inactive” throughout. Moreover, the Potency entry in [15] and in assay [17] was “inactive” throughout.
With `COc1cc(N2CCC(N3CCN(C)CC3)CC2)ccc1Nc1ncc(Cl)c(Nc2ccccc2S(=O)(=O)C(C)C)n1`, the Potency entry in [18], in [2] and in assay [16] was “inactive” in each case.
Consider `O=C1c2ccccc2-[n+]2ccc3c([nH]c4ccccc43)c21`, for which the Potency in assay [1] is 1.32 µM (active); in assay [2], 1.32 µM (active); in assay [3], 1.48 µM (active); in assay [4] it was 5.9 µM (active); in assay [5], 2.09 µM (active); in assay [6] it was 7.43 µM (active). In addition, the Potency in assay [7] was 3.72 µM (active); in [8], 3.72 µM (active); in assay [11], 0.59 µM (active); in [12] it was 3.72 µM (active); in assay [13] it was 1.18 µM (active); in assay [14], 1.48 µM (active). Also, the Potency in assay [15] is 5.26 µM (active); in [16], 0.418 µM (active); in [17] it was 2.64 µM (active).
On to `O=C(O)CCC1CCC(c2cc(F)ccc2F)(S(=O)(=O)c2ccc(Cl)cc2)CC1` (stereo unspecified), for which the Potency entry in assay [1], in assay [3], in assay [5] and in assay [14] was “inactive” each time. Besides, the Potency was 5.9 µM (active) in assay [2]; 5.9 µM (active) in [4]; 14.8 µM (active) in [6]; 16.6 µM (active) in assay [8]; 3.32 µM (active) in assay [13]; 9.35 µM (active) in assay [15]. Moreover, the Potency is 8.33 µM (active) in assay [16] and 2.64 µM (active) in [17].
As for `CC1(C)CCC2=C(O1)c1ccccc1C(=O)C2=O`, the Potency in assay [1] is 20.9 µM (active); in assay [2], 16.6 µM (active); in assay [3], 20.9 µM (active); in [4], 4.69 µM (active); in assay [5], 18.7 µM (active); in assay [7] it was 2.96 µM (active). For the same compound, the Potency was 18.7 µM (active) in assay [11], 5.9 µM (active) in [16] and 3.32 µM (active) in assay [17]. Besides, the Potency result in assay [6] is “inactive”.
In the case of `CON=C(C(=O)N[C@@H]1C(=O)N2C(C(=O)OCOC(=O)C(C)(C)C)=C(C=Cc3scnc3C)CS[C@H]12)c1csc(N)n1`, the Potency result in [1], in assay [2], in [3], in [4], in [5] and in assay [11] was “inactive” each time. In addition, in assay [15], the Potency entry is “inactive”. The Potency in assay [10] and in [13] was 18.7 µM (active) in each case.
As to `O=C(Nc1c(Cl)cncc1Cl)c1ccc(OC(F)F)c(OCC2CC2)c1`, the Potency entry in assay [1], in [3], in [4], in assay [5], in [6] and in assay [7] was “inactive” in each case. Moreover, the Potency result in assay [8], in assay [15] and in [17] was “inactive” throughout. The Potency in [2] was 26.4 µM (active).
For `COc1cc(NC(=O)c2ccc(-c3ccc(Cl)cc3)o2)cc(OC)c1`, the Potency result in assay [1], in assay [3] and in assay [5] was “inactive” in each case. Further, the Potency in assay [2] is 2.35 µM (active); in assay [4] it was 7.43 µM (active); in assay [7], 20.9 µM (active); in assay [8], 16.6 µM (active); in [10] it was 14.8 µM (active); in assay [11], 11.8 µM (active). In addition, the Potency is 8.33 µM (active) in assay [13], 2.96 µM (active) in [15] and 2.96 µM (active) in [16].
